# Bioassay records (PubChem)
# Hits are enriched below; roughly 1.9% of the tested compounds scored in any of these assays.
# Pf gametocyte: late stage P. falciparum gametocyte viability inhibitors, primary screen, ATP luminescence, HTS; P. falciparum stage V gametocytes, 24 h; inhibition, % at 10.9 µM; 0.065% of 150,000 active; AID 743093, 2013;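 active = inhibition above the mean plus 3 SD of compounds within the control limits, set per campaign, cut at about 38% in these data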;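 also: 0% = DMSO wells and 100% = medium only without gametocytes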
# S1P4 antagonist: S1P4 receptor antagonists, primary screen, cell-based; Sphingosine 1-phosphate receptor 4 (Homo sapiens), O95977; S1P4-expressing cells, antagonist mode, reporter read-out; inhibition, % at 4.98 µM; 0.26% of 220,000 active; in the data active = inhibition above about 29%;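 also: 0% = wells stimulated with agonist and 100% = vehicle wells without agonist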
# S1P4 agonist: S1P4 receptor agonists, primary screen, cell-based | 0.35% of 220,000 active | AID 1509, 2009 | activation, % at 4.98 µM | Sphingosine 1-phosphate receptor 4 (Homo sapiens), O95977 | S1P4-expressing cell line, agonist reporter assay; in the data active = activation above about 11%;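 also: 0% = DMSO vehicle and 100% = reference agonist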
# EP2 antag: human EP2 receptor antagonists, primary screen, TR-FRET cAMP, C6 glioma cells | AID 1422, 2008 | C6 glioma cells expressing human EP2; cells stimulated with saturating PGE2 | 0.52% of 260,000 active | Prostaglandin E2 receptor EP2 subtype (Homo sapiens), P43116 | inhibition, % at 25 µM;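 active = percent inhibition above 40 after rounding to a whole number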;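 also: rat C6 glioma host cells with rolipram phosphodiesterase inhibitor present; the protocol text gives 20 µM as final concentration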
# Target sequence (P43116 whole entry, looked up): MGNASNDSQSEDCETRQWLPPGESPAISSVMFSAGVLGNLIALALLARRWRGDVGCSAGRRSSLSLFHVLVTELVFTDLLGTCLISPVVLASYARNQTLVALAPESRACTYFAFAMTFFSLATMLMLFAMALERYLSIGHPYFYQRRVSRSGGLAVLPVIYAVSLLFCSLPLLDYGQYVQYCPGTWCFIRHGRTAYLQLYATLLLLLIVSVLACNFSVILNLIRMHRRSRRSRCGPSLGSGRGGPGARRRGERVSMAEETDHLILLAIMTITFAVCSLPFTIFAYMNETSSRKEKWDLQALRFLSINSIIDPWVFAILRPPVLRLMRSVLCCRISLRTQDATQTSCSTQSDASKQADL
# S1P3 antag: S1P3 receptor antagonists, primary screen, cell-based; Sphingosine 1-phosphate receptor 3 (Homo sapiens), Q99500; CHO S1P3 NFAT-BLA reporter, FRET fluorescence, antagonist mode; inhibition, % at 4.98 µM; 0.27% of 170,000 active;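 active = inhibition above the plate cutoff, the mean inhibition of test wells on that plate plus 3 SD, cut at about 28% in these data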;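 also: cells challenged with S1P at its EC80 of 0.8 µM; blue over green emission ratio from cleaved BLA substrate after 4 h stimulation; 0% = S1P-stimulated wells and 100% = unstimulated DMSO-only wells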
# EP2 modulator: EP2 receptor modulators, cAMP readout, primary screen, cell-based, HTRF cAMP, PGE2 stimulation; Prostaglandin E2 receptor EP2 subtype (Homo sapiens), P43116; EP2-expressing cells, cAMP HTRF FRET, PGE2 co-stimulation; induction, % at 25 µM; 0.83% of 260,000 active; AID 940, 2007;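 active = compounds whose cAMP rise, as percent of the full-agonist control response, exceeds 60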;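 also: rat C6 glioma line stably carrying human EP2 under a CMV promoter; the protocol text gives 20 µM as final concentration; 100% = response of wells given 1 µM PGE2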
# * hit, by the source's call; · = not tested or not shown; ! = a repeat was not active.
SMILES,Pf gametocyte,S1P4 antagonist,S1P4 agonist,EP2 antag,S1P3 antag,EP2 modulator
Cn1c(=O)c2c(nc(SCCCC#N)n2Cc2c(F)cccc2Cl)n(C)c1=O,·,9,1,7,-25,18
O=C(Nc1nnc(-c2ccccc2Cl)o1)c1ccco1,-3,-4,1,8,10,-4
CCc1ccc(S(=O)(=O)c2nnn3c2nc(NCCNC(C)=O)c2ccccc23)cc1,-9,-10,-3,4,-13,-71
Brc1ccc(-c2nn3c(-c4ccco4)nnc3s2)o1,-8,-7,2,43*,3,33
CCOC(=O)c1cc2c(ccc3ccccc32)oc1=O,48*,22,0,12,-12,-22
CC(C)C(Sc1nc(-c2ccccc2)cc(-c2ccccc2)c1C#N)C(=O)O (stereo not drawn),-19,-21,1,10,-23,62*
CCCN1/C(=C2/SC(=S)N(CC)C2=O)C=Cc2ccccc21,·,-19,2,11,·,63*
c1csc(-c2nc3ccccn3c2NC2CCCCC2)c1,-18,5,-1,5,-10,61*
COc1ccc(C)cc1NC(=O)C(Sc1nnnn1C)c1ccccc1 (stereo not drawn),7,-4,-1,5,-1,26
CC(=O)c1ccc(S(=O)(=O)N2CCCCC2C)cc1 (stereo not drawn),·,·,·,28,·,3
N=C(N)SCc1ccc(Cl)cc1Cl (tested in a mixture with another compound),·,·,·,53*,·,-32
Cc1sc2nc(SCc3ccc(C(=O)O)cc3)n(Cc3ccco3)c(=O)c2c1C,28,13,-1,6,-2,82*
Cc1ccc(NC(=S)N(CCCO)Cc2cc3cc4c(cc3[nH]c2=O)OCO4)cc1,·,·,·,7,·,-8
CCc1ccc2c(c1)C(c1ccc(OC)c(OC)c1)=NNC(c1cccnc1)=N2,·,·,·,8,·,-33
OCc1cc(C(O)CNCCCCCCOCCCCc2ccccc2)ccc1O (stereo not drawn),·,-1,-1,17,10,69*
COc1ccc(/C=N/N2C(=O)c3ccccc3C2=O)cc1,57*,-25,1,2,-1,10
COc1ccccc1NC(=O)C1=C(C)NC2=C(C(=O)CC(C)(C)C2)C1c1cccs1 (stereo not drawn),·,·,·,15,·,63*
CC(C)(C)c1ccc(O)c(CN(Cc2cc(C(C)(C)C)ccc2O)c2ccccc2)c1,·,·,·,55*,·,5
O=C(Cc1cccs1)N1CCCC(c2ncncc2-c2ccncc2)C1 (stereo not drawn),·,·,·,·,·,-36
COc1cc(C2c3c(oc4ccc(C)cc4c3=O)C(=O)N2c2cc(C)ccn2)cc(OC)c1OC (stereo not drawn),·,·,·,·,99*,·
CCOC(=O)Nc1sc2c(c1C(N)=O)CCC(C)C2 (stereo not drawn),-20,-27,2,11,-4,4
O=C(c1cccs1)N1CCC[C@H]1Cn1nc(-c2ccc(F)cc2)ccc1=O,·,·,·,·,·,-24
CC1CC(C)CN(C(=O)/C(=C\c2ccccc2)c2ccccc2)C1 (stereo not drawn),-1,-14,-1,2,-4,63*
CC(=O)Nc1sc(NC(=O)c2ccco2)nc1-c1cccs1,·,·,·,8,·,-18
Cc1ccc(C(=O)c2c(C)oc3c2C(=O)C(=O)c2ccccc2-3)cc1,·,8,0,55*,·,-48
SMILES,Pf gametocyte,S1P4 antagonist,S1P4 agonist,EP2 antag,S1P3 antag,EP2 modulator
CCOc1ccc(-c2csc(N)c2C(=O)OC)cc1,·,2,1,13,·,25
CC(=O)[C@]1(O)Cc2c(O)c3c(c(O)c2[C@@H](O[C@H]2C[C@H](N)[C@H](O)[C@H](C)O2)C1)C(=O)c1ccccc1C3=O,·,·,·,22,·,-13
COc1c(C)cc(Br)cc1C(=O)Nc1ccc(Cc2ccncc2)cc1,6,-1,5,11,-3,64*
N#C/C(C(=O)NCCc1ccccc1)=C1/N=C(NC(=O)c2cccs2)c2ccccc21,23,-6,1,13,2,63*
CCOC(=O)c1cnc(SC)nc1Nc1cccc(F)c1,8,-31,0,6,24,54
CCCc1ccc(-c2cc(C(=O)NN3CCOCC3)c3ccccc3n2)cc1,1,-2,-1,8,·,-8
O=C(Nc1nnc(C2CCCC2)s1)c1ccc(F)cc1,·,·,·,9,·,-20
CCn1c(COc2ccccc2)nnc1SCC(=O)OC,·,·,·,10,·,-2
CCOc1ccc2[nH]c(=O)c(CN(Cc3ccccc3)C(=O)N3CCOCC3)cc2c1,·,·,·,8,·,-23
S=c1[nH]nc(-c2cc(-c3ccccc3)n[nH]2)n1/N=C/c1ccccc1,23,-13,1,7,2,21
COc1cc2oc(=O)cc(C)c2c(OC)c1OC,-4,-10,-1,5,-22,-1
COc1ccc(Br)cc1/C=C/C(=O)Nc1c(C)cccc1C,·,95*,1,10,·,-30
CC1=NOC(=O)/C1=C\c1ccc(-c2cccc(Cl)c2)o1,·,2,1,109*,·,-35
CC1=CC=CC2=NC(=O)CC(C)(C(=O)N(CCc3ccccc3)CC(=O)NC3CCCC3)N12 (stereo not drawn),·,·,·,9,·,-8
COc1ccc(S(=O)(=O)N2CCC(C(=O)Nc3c(C)cc(C)cc3C)CC2)cc1C,·,·,·,4,·,3
O=C(Cc1ccccc1F)N1CCCC(n2nc(-c3cccs3)ccc2=O)C1 (stereo not drawn),·,·,·,·,·,-39
Cc1ccc2[nH]c(CCN(C)C)c(CSCc3c(CCN(C)C)[nH]c4ccc(C)cc34)c2c1,·,·,·,127*,·,-155
CC1CCN(CC(=O)Nc2ccccc2-c2ccccc2)CC1,-12,-21,-2,5,·,65*!
C[C@H]1C[C@@H]2[C@@H]3CCC4=CC(=O)C=C[C@@]4(C)[C@@]3(F)[C@H](O)C[C@@]2(C)[C@]1(O)C(=O)COP(=O)(O)O,·,·,·,42*,·,14
CCCCNc1nc(NC)nc(Cl)c1SC,9,5,2,5,-1,63*
COc1ccc(C(=O)OCCC2CCC[N+]3(C)CCCCC23)cc1OC (stereo not drawn),·,·,·,5,·,-1
COCCn1c(SCC(=O)N2CCCC(C)C2)nnc1-c1ccccc1 (stereo not drawn),·,·,·,18,·,-3
CC(=O)Oc1ccc(/C(C)=N\N2CCN(Cc3ccc(Cl)cc3)CC2)cc1,6,·,·,·,·,·
CC(NC(=O)CCc1ccccc1)c1nc(-c2cccnc2)n[nH]1 (stereo not drawn),·,·,·,6,·,-29
CCOc1ccccc1Nc1ncnc2c1cnn2-c1ccccc1,·,·,·,3,113*,·
CC(=O)Nc1ccc(-c2nnn(CC(N)=O)n2)cc1Cl,·,·,·,5,·,-1
COc1ccc2cc(CN(CCO)C(=S)NCC3CCCO3)c(=O)[nH]c2c1 (stereo not drawn),·,·,·,3,·,-42
